Experimental findings from ChEMBL document CHEMBL3988442, “University of Dundee, Small-Polar-MMV Screening Library” (2021) are described below.

Out of some 48,000 compounds screened, about 13,000 (27%) showed an effect of 50% or more. The list shows a part of the results.

For the experiment, the system named is Wolbachia pipientis. The experiment in a line: Anti-Wolbachia Cell-Based Screen. It counts as functional. Also noted: scale not given: in the data most compounds retested in dose-response had high values. The conditions noted are these: 5 µM.
As to `CCc1ncnc2c1CCN(Cc1ccccn1)CC2.O=C(O)C(F)(F)F.O=C(O)C(F)(F)F`, the “Percent Effect” value is reported as 16.56%.

For `CCN(Cc1c(F)cccc1F)C(=O)c1ccncc1O`, the “Percent Effect” value was -5.979%.

For `Cn1ccnc1C(=O)NCCS(=O)(=O)c1ccc(C(C)(C)C)cc1`, the “Percent Effect” value is recorded as 15.11%.

In the case of `COc1ccccc1OCCCc1cccc(C#N)n1`, the “Percent Effect” value amounted to -3.599%.

Take `Cc1ccc(C(=O)N2CCC(O)(CN3CCc4ccccc4C3)C2)s1` (centres undefined): the “Percent Effect” value was 99.66%.

Consider `Nc1nc(CN2CCOC(Cn3cccn3)C2)nc2ccccc12` (centres undefined), for which the “Percent Effect” value is 54.57%.

Regarding `O=C([C@@H]1COC[C@H]2CN(C3CCCCC3)C[C@H]21)N1CCOCC1`, the “Percent Effect” value is -4.013%.

Consider `CN(CC1CCN(c2ccccc2)C1)c1ccc(Cn2ccnc2)cn1` (centres undefined), for which the “Percent Effect” value is given as -14.61%.

As to `CCN(CCNC(=O)c1cccc(C)c1C)C1CC1`, the “Percent Effect” value was 95.34%.

Consider `CCN(CC)CCSc1nnc(N2CCN(c3ccccc3)CC2)s1`, for which the “Percent Effect” value is reported as -12.7%.

As for `CCN1CCN(c2ncc(-c3cc(C)no3)c(-c3ccco3)n2)CC1`, the “Percent Effect” value is 110.6%.

For the molecule `COc1ccc(OCC(=O)NC(C)c2ccc(F)cc2)c(C(=O)O)c1` (centres undefined), the “Percent Effect” value came out at -8.723%.

On to `O=C(CSCC1CC1)N1CCCN(c2ccc(F)cc2)CC1`, for which the “Percent Effect” value stood at 101.8%.

On to `COCC(=O)NCC[C@H]1CC(C)(C)Oc2ccccc21`, for which the “Percent Effect” value came to 119%.

In the case of `O=C([C@@H]1CCO[C@@H]2CCN(CC3CCOCC3)C[C@H]21)N1CCCC1`, the “Percent Effect” value is recorded as -12.21%.

Turning to `C=C(C)COc1ccccc1NC(=O)NC1CCOCC1`, the “Percent Effect” value is given as -8.907%.

`CN(Cc1cnn(C)c1)C(=O)CN1CCCC1Cn1cncn1` (centres undefined): the “Percent Effect” value came to -17.06%.

In the case of `Cc1noc(C)c1CN1Cc2ccnn2CC(C(=O)NCC2CC2)C1.O=C(O)C(F)(F)F.O=C(O)C(F)(F)F` (centres undefined), the “Percent Effect” value is -16.43%.

For the molecule `Cc1cn2c(CN(C)C(=O)c3ncoc3C)c(C)nc2s1`, the “Percent Effect” value turned out to be -12.17%.

For `Cc1ccc(F)cc1S(=O)(=O)N1C[C@@H](C)[C@@](C)(O)C1`, the “Percent Effect” value was determined as -12.21%.

For `O=C(Cn1cnc2cc3c(cc21)OCCCO3)NCCc1ccccc1`, the “Percent Effect” value is given as 66.67%.

With `COCc1cc(O)nc(C2CCCN(Cc3ccc(F)cc3)C2)n1` (centres undefined), the “Percent Effect” value amounted to 105.5%.

In the case of `CN1CCOC(C(=O)N(C)c2ccc3c(c2)CCO3)C1` (centres undefined), the “Percent Effect” value is -1.104%.

Take `COc1cnc(N2CCCN(c3ccc(F)cc3)CC2)nc1`: the “Percent Effect” value was 8.48%.

Take `Cc1ccc(C(=O)Nc2ccc(N3CCCC3)cn2)cc1F`: the “Percent Effect” value is -12.84%.

`CN(C)C(=O)N1C[C@H]2CCC[C@@]2(COc2ccccn2)C1.O=C(O)C(F)(F)F`: the “Percent Effect” value was -14.43%.

Turning to `CN(C)C(CNC(=O)OCC(F)(F)F)c1ccsc1` (centres undefined), the “Percent Effect” value is given as 23.12%.

As to `Cc1ncsc1CCN(C)C(=O)CN1C(=O)OC[C@@H]1c1ccccc1`, the “Percent Effect” value is on record as -3.352%.

Regarding `COC(=O)N1CC[C@@]2(O)CCCC[C@H]2[C@@H]1c1ccc2c(c1)OCO2`, the “Percent Effect” value came out at 122.6%.

`CCOC(C)c1nc(CN2CCN(Cc3cccnc3)CC2)cs1` (centres undefined): the “Percent Effect” value is reported as -1.889%.

`COc1ccc(C(=O)N2CCN(c3cc(CCN)nc(C)n3)CC2)cc1`: the “Percent Effect” value was found to be -1.227%.

For `O=C(CCCc1cn[nH]c1)N1C[C@@H](CN2CCOCC2)[C@@H](CO)C1`, the “Percent Effect” value is 24.78%.

For `O=C(CCc1cccs1)N1CCC(Nc2cccnn2)CC1`, the “Percent Effect” value is -8.369%.

In the case of `CN(C)Cc1cnc2n1CCN(C(=O)Cc1cccc(F)c1)CC2.O=C(O)C(F)(F)F`, the “Percent Effect” value came out at -14.88%.

In the case of `O=C(O)C1(Cc2ccc(Cl)cc2)CCN(c2ncccc2F)CC1`, the “Percent Effect” value is 4.468%.

In the case of `Cn1cc(CNc2ccc(CCN3CCC(C(N)=O)CC3)cc2)cn1`, the “Percent Effect” value is listed as -15.36%.

Turning to `Cc1cccc(CN(Cc2ccccc2)Cc2nccs2)n1`, the “Percent Effect” value is -3.089%.

For the molecule `O=S(=O)(C1CC1)N1CCOCC2(CN(c3ncccn3)CCO2)C1` (centres undefined), the “Percent Effect” value was -5.762%.

`Cc1nc(C(=O)N2CCCC2c2c(C)nn(C)c2C)ccc1C#N` (centres undefined): the “Percent Effect” value is listed as -5.29%.

`O=C(CCN1CCSCC1c1ccccc1)N1CCOCC1` (centres undefined): the “Percent Effect” value is 2.279%.

`NS(=O)(=O)c1cc(C(=O)N2CCCCC2)cs1`: the “Percent Effect” value is given as 6.219%.

For `CC(C)COC1CC2(CCN(C(=O)Cc3ccccn3)CC2)C1.O=C(O)C(F)(F)F`, the “Percent Effect” value is recorded as -2.519%.

In the case of `CC(C)=CCC1(C(=O)O)CCCN(c2ccnc(N)n2)C1` (centres undefined), the “Percent Effect” value was found to be 0.6776%.

For the molecule `O=C(Cc1csc(N2CCNC2=O)n1)NC(c1ccccc1)C1CC1` (centres undefined), the “Percent Effect” value is on record as -8.956%.

On to `Cc1cccc(NC(=O)CNC(=O)c2ccccc2F)c1`, for which the “Percent Effect” value is listed as -4.999%.

`Cl.Cl.O=C(NCc1cncc2c1CCN(Cc1ccccc1)C2)C1CC1`: the “Percent Effect” value is recorded as 12.37%.

Regarding `CC(=O)N(Cc1noc(C)n1)C1CCN(Cc2cccc(C#N)c2)C1` (centres undefined), the “Percent Effect” value was 124.3%.

As to `Cc1ccsc1CN1CCc2c(nc(N3CCCCC3C)[nH]c2=O)C1` (centres undefined), the “Percent Effect” value was determined as 117.5%.

As for `Cc1cnc(N2CCCC3(COCCN(c4nccs4)C3)C2)nc1` (centres undefined), the “Percent Effect” value is -8.565%.
